Screens as filed in PubChem BioAssay.
Shown are actives, neighbours in structure and some others; about 2.2% of the full set was active somewhere.
PfM18AAP inh-1: PfM18AAP enzyme inhibition; inhibition, % at 7.35 µM; recombinant PfM18AAP, H-Glu-NHMec fluorogenic cleavage; actives 1.2% (n = 290,000); AID 1822;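 active means inhibition above the campaign mean inhibition over all tested compounds plus 3 SD, cut at about 28% in these data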
PLCb3 inh: PLC-beta3 (human) inhibition, primary screen; Q01970; Purified PLC-beta3, fluorogenic substrate, fluorescence; inhibition, % at 12.2 µM; actives 0.18% (n = 370,000); AID 720704; in the data active means inhibition above about 11%
Rce1 inh: blocks yeast Ras-converting enzyme | yeast membranes, quenched prenylated peptide cleavage fluorescence | Q03530 | actives 0.27% (n = 290,000) | calls only;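 active means fall in fluorescence gain of 50% or more versus controls, with final raw signal at or below 3038400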
PLC-gamma1 inh: PLC-gamma1 (human) inhibition, primary screen; purified PLC-gamma1, fluorogenic substrate, fluorescence; actives 0.84% (n = 370,000); inhibition, % at 12.2 µM; P19174; in the data active means inhibition above about 9.5%
NPR2 activator: GC-B (human) receptor activation | AID 1920062 | actives 0.11% (n = 370,000) | HEK293-GC-B cells, CNP EC30, cGMP TR-FRET; 0% at EC30 CNP, 100% saturating CNP | P20594 | activation, % at 10 µM;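 active means activation at 10 µM reaching about 35% in either raw or pattern-adjusted values, limit read from the data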
GC-A act: GC-A (human) enzyme activation; activation, % at 10 µM; actives 0.14% (n = 370,000); P16066; HEK293 GC-A cells, cGMP TR-FRET, EC30 ANP; 0% at EC30 ANP, 100% saturating ANP; in the data active means activation above about 40%
PfM18AAP inh-2: confirmation of Plasmodium falciparum M18 aspartyl aminopeptidase inhibitors. shares compounds with PfM18AAP inh-1. recombinant PfM18AAP, H-Glu-NHMec fluorogenic cleavage. inhibition, % at 7.35 µM. actives 28% (n = 2,400). AID 2170;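 active means mean inhibition over replicate wells above the hit cutoff set for the earlier primary screen, cut at about 29% in these data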
CTSL1 counter: Cathepsin L (human) inhibition, confirmation | 2,400 tested, under 10 active | inhibition, % at 5.96 µM | AID 2178 | shares compounds with PfM18AAP inh-1 | purified cathepsin L1, Z-Leu-Arg-MCA fluorescence;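 active means average inhibition across replicates above the hit cutoff set in the earlier primary screen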
Large screens that a line does not name were inactive (follow-up assays come after a bar, where shown).

C/C(Cl)=C\Cn1c(N2CCCCCC2)nc2c1c(=O)n(C)c(=O)n2C	none (no result: Rce1 inh)
COc1ccc(-c2csc(NC(=O)CSc3ncn[nH]3)n2)cc1OC	PfM18AAP inh-1 66.2 | PfM18AAP inh-2 48.7 | CTSL1 counter inactive
O=C(CN1CCN(c2nc(-c3ccccc3)cs2)CC1)Nc1ccc(Cl)c(Cl)c1	none (no result: PfM18AAP inh-1, Rce1 inh)
Cc1ccccc1/C=N/N1C(=O)CSC1=S	PfM18AAP inh-1 35 | PfM18AAP inh-2 inactive | CTSL1 counter inactive
O=C(COC(=O)C1CC(=O)N(c2ccccc2)C1)c1ccccc1 (stereo not given)	none
C(=N\Nc1nncc2ccccc12)/c1ccccn1	none
COc1ccc(/C(C)=N\Nc2nc(-c3ccccc3)cc(=O)[nH]2)cc1	PfM18AAP inh-1 40 | PfM18AAP inh-2 inactive | CTSL1 counter inactive
COC(=O)C1CN(Cc2ccc(C)cc2)CCS(=O)(=O)N1Cc1cn(Cc2ccc(C)cc2)nn1 (stereo not given)	none (no result: PfM18AAP inh-1, Rce1 inh)
Oc1ccc(-c2csc(-c3cccnc3)n2)cc1O	PfM18AAP inh-1 72.7 | PfM18AAP inh-2 84.8 | CTSL1 counter inactive
N#CC1=C(N)C(C#N)(C#N)C2(CCC3(CC2)OCCO3)C2CC3(CC=C12)OCCO3 (stereo not given)	PfM18AAP inh-1 55.2 | PfM18AAP inh-2 inactive | CTSL1 counter inactive
CC(C)(C)c1ccc(S(=O)(=O)N2CCC(C(=O)NCc3cccs3)CC2)cc1	none (no result: PfM18AAP inh-1, Rce1 inh)
CC1(C)Cc2c(sc(NC(=O)C(=O)NCCCN3CCOCC3)c2C#N)CO1	PfM18AAP inh-1 49 | PfM18AAP inh-2 inactive | CTSL1 counter inactive
Cn1c(SCC(=O)Nc2ccc(S(=O)(=O)Nc3nccs3)cc2)nc2sc3c(c2c1=O)CCCC3	none (no result: PfM18AAP inh-1, Rce1 inh)
COC(=O)[C@]12C[C@H](CC(=O)NCc3cccc(C(F)(F)F)c3)C(=O)N(CCc3ccc(OC)c(OC)c3)C1=C[C@H](C1CCCC1)O[C@@H]2C	none (no result: PfM18AAP inh-1, Rce1 inh)
C[n+]1ccc(CC2C(=[N+]([O-])[O-])C=Nc3ncnn32)cc1 (stereo not given)	PfM18AAP inh-1 32 (no result: Rce1 inh) | PfM18AAP inh-2 inactive | CTSL1 counter inactive
Cc1ccc(NC(=O)Nc2ccc3c(c2)[C@]2(CC(=O)N(CC(C)C)C2c2ccccc2)C(=O)N3C)cc1Cl (stereo not given in full)	none (no result: PfM18AAP inh-1, Rce1 inh)
Cc1ccccc1C(=O)n1ccc2ccc(-c3ccc4ccn(Cc5ccccc5)c4c3)cc21	none (no result: PfM18AAP inh-1, Rce1 inh)
O=C(/C=C/c1ccccc1)Nn1cnnc1	PfM18AAP inh-1 80 | PfM18AAP inh-2 70 | CTSL1 counter inactive
CN(C)C(=S)Nc1ccc2c(c1)OCO2	PfM18AAP inh-1 38 | PfM18AAP inh-2 inactive | CTSL1 counter inactive
O=c1oc2ccccc2cc1-c1nnc(NCc2ccco2)s1	PfM18AAP inh-1 38.1 | PfM18AAP inh-2 inactive | CTSL1 counter inactive
O=C1c2ccccc2C(=O)N1CCSc1ncn[nH]1	none
Cc1[nH]nc2c1[C@@H](c1ccccc1[N+](=O)[O-])C(C#N)=C(N)O2	PfM18AAP inh-1 35.9 | PfM18AAP inh-2 inactive | CTSL1 counter inactive
Oc1cccc(/C=N/N2CCCCC2)c1O	PfM18AAP inh-1 45 | PfM18AAP inh-2 inactive | CTSL1 counter inactive
Nc1nncn1C(=O)CCCN1C(=O)c2ccccc2C1=O	PfM18AAP inh-1 44 | PfM18AAP inh-2 47 | CTSL1 counter inactive
O=C1NC(=S)CN1c1ccccc1	PfM18AAP inh-1 42 | PfM18AAP inh-2 inactive | CTSL1 counter inactive
CN1C2=N[C@H](c3ccccc3Br)CC(=O)N2/C(=C\c2ccccc2)[C@@H]1c1ccccc1	none (no result: PfM18AAP inh-1, Rce1 inh)
O=C(Cc1cccs1)NCc1cccc(CNC(=O)Cc2cccs2)c1	none
CCc1ccc(NC(=O)NNC(=O)c2cc3ccccc3cc2O)cc1	none
COc1ccc(CNC(=O)CSc2ncn[nH]2)cc1OC	PfM18AAP inh-1 33.6 | PfM18AAP inh-2 inactive | CTSL1 counter inactive
Oc1cccc(NC(=S)Nc2ccccc2)c1	none | PfM18AAP inh-2 inactive | CTSL1 counter inactive
COc1ccc(/C=N\NC(=O)c2cc(O)c(O)c(O)c2)cc1CN1CCN(c2ccc(F)cc2)CC1	PfM18AAP inh-1 37.9 | PfM18AAP inh-2 inactive | CTSL1 counter inactive
Cc1nc2c(cc1C(=O)N/N=C/c1ccc(O)c(O)c1)c(=O)n(C)c(=O)n2C	PfM18AAP inh-1 62.2 | PfM18AAP inh-2 68.1 | CTSL1 counter inactive
O=C(C1CCN(c2cncnc2)CC1)N1CCOCC1	none (no result: PfM18AAP inh-1, Rce1 inh)
CCOc1ccccc1/C=c1\sc2ncnn2c1=O	PfM18AAP inh-1 51.4 | PfM18AAP inh-2 28.6 | CTSL1 counter inactive
O=c1cc(-c2ccc(O)cc2)oc2cc(O)c(C3OC(CO)C(O)C(O)C3O)c(O)c12 (stereo not given)	PfM18AAP inh-1 44 (no result: Rce1 inh) | PfM18AAP inh-2 inactive | CTSL1 counter inactive
C/C(=N\NC(=O)c1cc(C)nc2ccccc12)c1ccco1	none
Nc1c(C(=O)N2CCN(c3ccccc3)CC2)nnn1Cc1ccc(Cl)cc1	none (no result: PfM18AAP inh-1, Rce1 inh)
S=C(Nc1ccc2c(c1)OCO2)Nc1ccc2c(c1)OCO2	none
CNC(=S)NNc1nc(C)cc(C)n1	PfM18AAP inh-1 68 | PfM18AAP inh-2 48 | CTSL1 counter inactive
CCCn1c(N/N=C(C)\C=C\c2ccccc2)nc2c1c(=O)[nH]c(=O)n2C	PfM18AAP inh-1 44 (no result: PLCb3 inh, PLC-gamma1 inh, NPR2 activator, GC-A act) | PfM18AAP inh-2 inactive | CTSL1 counter inactive
O=C(Nc1cccc(Br)c1)OC1CC2CC1[C@H]1CCCCN1C2 (stereo not given in full)	none (no result: PfM18AAP inh-1, Rce1 inh)
CCCc1nnc(NC(=O)CSc2ncn[nH]2)s1	PfM18AAP inh-1 39.6 | PfM18AAP inh-2 44.3 | CTSL1 counter inactive
COCCNC(=S)Nc1ccccn1	none
Nc1ccccc1N=Nc1ccccc1N	PfM18AAP inh-1 41 | PfM18AAP inh-2 inactive | CTSL1 counter inactive
Cc1ccc2nc(-c3ccc(O)c(O)c3)cn2c1	PfM18AAP inh-1 69.9 | PfM18AAP inh-2 54.8 | CTSL1 counter inactive
NS(=O)(=O)c1ccc(NC(=S)NC2CCCCCC2)cc1	PfM18AAP inh-1 44 | PfM18AAP inh-2 inactive | CTSL1 counter inactive
CCN(CC)CCSc1nc2c([nH]1)c(=S)n(C)c(=O)n2C	none (no result: PfM18AAP inh-1, Rce1 inh)
Oc1ccccc1N1CCN(c2ncccn2)CC1	PfM18AAP inh-1 42.1 | PfM18AAP inh-2 inactive | CTSL1 counter inactive
CN(C)c1ccc(NC(=S)OC2CCC23CCC(c2ccccc2)CC3)cc1 (stereo not given)	none (no result: PfM18AAP inh-1, Rce1 inh)
C=CCn1c(SCC(=O)Nc2cc(C)on2)nc2c([nH]c3ccccc32)c1=O	none
